For 63 molecules, outcome results are on record in PubChem BioAssay AID624134 (Broad Institute, 2012).

Hit rate of the full screen: of about 1,600 compounds, about 1,100 (69%) were called active. The set was probably picked from earlier hits. These entries were drawn from the full list. Results with a measured potency or affinity are listed apart. Results filed as inconclusive are left out.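 Rule for the calls: active = signal drop with fitted half-maximal concentration no higher than twice the top valid tested concentration; inconclusive = flat curve with 30 to 70% signal loss, or poor fit; inactive = the rest, including signal rises and flat curves within 30%.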

The test in a line: HepG2 cell cytotoxicity, dose response, cytotoxicity control for Shn3 inhibitor project, CellTiter-Glo, cherry-picked (AID 624134). The following applies: HepG2 viability, CellTiter-Glo ATP luminescence, 48 h; series mostly up to 35 µM. Background: ATP-based viability assays read luminescence as a measure of living cells.
`CCCCC[C@H]1CN(Cc2ccc(OC)cc2)C(=O)[C@@H]1CC(=O)NCc1ccccc1`: the molecule was called inactive.

For the molecule `Cc1ccc(CS(=O)(=O)c2ncc(Cl)c(C(=O)Nc3nnc(C)s3)n2)cc1`, the outcome was inactive. `CSc1nnc(NC(=O)c2nc(S(=O)(=O)Cc3ccccc3F)ncc2Cl)s1`: the molecule was called inactive. For the molecule `CCn1c(=O)c(C(=O)Nc2nc3ccccc3[nH]2)c(O)c2ccccc21`, the molecule was called inactive.

In the case of `CCOC(=O)Cn1c(S(=O)(=O)Cc2ccccc2Cl)nc(-c2ccccc2)c1-c1ccccc1`, the result was inactive.

For the molecule `CCOC(=O)c1c(C)[nH]c(C)c1C(=O)CSc1nc2ccccc2c(=O)n1-c1ccc(CC)cc1`, the outcome was inactive. Take `CCOC(=O)c1cccc(NC2c3ccccc3C(=O)N2Cc2ccco2)c1` (stereo not drawn): the call was inactive. Turning to `CCOC(=O)Cn1c(=O)c(-c2cc(Br)ccc2N)nc2ccccc21`, the result was inactive. For `CSc1nnc(-c2ccco2)n1-c1ccccc1`, the molecule was called inactive. As for `CCC(C)c1ccc(S(=O)(=O)N2CCN(C(=O)c3ccc(Cl)c(S(=O)(=O)N4CCOCC4)c3)CC2)cc1` (stereo not drawn), the result was inactive. Consider `CCCCCCC#Cc1ccc2c(c1)COc1c3ccccc3nn1-2`, for which the outcome was inactive. With `O=C(O)C1(Nc2ccccc2Cl)CCCC1`, the call was inactive. `Cc1ccn2cc(-c3ccc(O)c(O)c3)nc2c1`: the molecule was called inactive. For the molecule `Cc1ccc(-c2cn3cc(C)ccc3n2)cc1`, the call was inactive. Next, `COC(=O)C12OCC34C(CC5C(C)=C(O)C(=O)CC5(C)C3C(O)C1O)OC(=O)C(OC(=O)C=C(C)C)C24` (stereo not drawn): “inactive”; `O=C(NCCCn1ccnc1)C(=O)NCC1OCCCN1S(=O)(=O)c1ccccc1` (stereo not drawn): “inactive”. Consider `CC(C)c1c(O)c2c(n(-c3ccccc3)c1=O)CCCC2`, for which the result was inactive. For the molecule `Cc1ccc(NC(=O)c2cc3ccccc3oc2=O)cc1S(=O)(=O)N(C)C`, the call was inactive.

Take `O=C1CCc2cccc(O)c2N1`: the molecule was classed as inactive.

Regarding `Cc1ccc(Cn2ccc(NC(=O)c3nn(C)cc3[N+](=O)[O-])n2)cc1`, the result was inactive. Take `Cc1ccc(C(=O)Nc2cnc3ccccc3c2)cc1`: the call was inactive.

Turning to `COC(=O)c1ccccc1NC(=S)N(Cc1ccc2c(c1)OCO2)Cc1cc2cc(OC)ccc2[nH]c1=O`, the molecule was classed as inactive.

As for `CC(C)c1nnc(NC(=O)c2nc(S(=O)(=O)Cc3ccc(F)cc3)ncc2Cl)s1`, the call was inactive. Take `COCc1nn2c(N)c(C#N)cnc2c1-c1ccccc1`: the call was inactive. Take `C=CCOc1nc2c(c(=O)n(C)c(=O)n2C)n1Cc1ccc(Cl)cc1`: the outcome was inactive.

As for `COc1ccc(CCNC(=O)CCC(=O)N2CCOc3ccc(Cl)cc32)cc1OC`, the outcome was inactive. Consider `CCOC(=O)N1CCN(CC(c2ccccc2)c2ccccc2)CC1`, for which the molecule was classed as inactive.

Take `COc1ccccc1NC(=O)Cn1cc(C(=O)C2CC2)c2ccccc21`: the molecule was classed as inactive. `CCC(CC)CN1C(N(C)C)=NC[C@@H]1CC(C)C`: the molecule was classed as inactive. With `CCOC(=O)C1CCCN(S(=O)(=O)c2ccc(S(=O)(=O)N3CCCC3)cc2)C1` (stereo not drawn), the call was inactive. In the case of `CN(CC(=O)NCc1ccc2c(c1)OCO2)S(=O)(=O)c1ccc(Br)s1`, the result was inactive.

For the molecule `Cc1cccc(CCN2C(N(C)C)=NC[C@@H]2CC(C)C)c1`, the result was inactive. Regarding `O=C1C=C(N2CCOCC2)c2ccccc2C1=O`, the outcome was inactive.

As to `COc1cc(OC)c(OC)cc1/C=C1\CC(C)C/C(=C\c2cc(OC)c(OC)cc2OC)C1=O` (stereo not drawn), the molecule was called inactive. Next, `Cc1ccc(C)c(S(=O)(=O)Nc2ccc(-n3cnnn3)cc2)c1`: “inactive”. With `CC1(Cc2ccc(OC(F)(F)F)cc2)C(=O)Nc2c(Cl)ccc(Cl)c21` (stereo not drawn), the molecule was called inactive. As for `Cc1nn(Cc2c(Cl)cccc2Cl)c(C)c1NC(=O)c1cn(-c2ccccc2)nc1-c1ccccc1`, the molecule was called inactive. With `Cc1nn(Cc2noc(C(=O)NC3CCC(C)CC3)n2)c(C)c1Br` (stereo not drawn), the outcome was inactive. On to `CCOC(=O)CC1CCCCN1C(=O)c1cc(COc2cccc3cnccc23)on1` (stereo not drawn), for which the call was inactive. As to `CCCOc1ccc2oc(=O)c3c(c2c1)CCCN3C(=O)CN1CCN(c2ncccn2)CC1`, the call was inactive. `OC(c1ccccc1)C(O)C(c1ccccc1)N1CCCCC1` (stereo not drawn): the call was inactive. Next, `OCCCNc1nccc(-c2cc(Nc3cccc(Cl)c3)ncn2)n1`: “inactive”; `OCCCNc1cc(-c2ccnc(Nc3cccc(Cl)c3)n2)ccn1`: “inactive”; `COc1ccc(OC)c(C(c2nnnn2Cc2ccccc2)N2CCN(C3CCCCC3)CC2)c1` (stereo not drawn): “inactive”.

In the case of `O=S(=O)(c1ccc(Cl)cc1)n1ccc2cccnc21`, the call was inactive. Consider `Cc1sc2ncnc(N3CCN(S(=O)(=O)c4ccccc4)CC3)c2c1C`, for which the molecule was called inactive. For `O=C(CN1C(=O)C2CCCCC2C1=O)NC1CCCc2ccccc21` (stereo not drawn), the call was inactive. Next, `CCc1ccc(-n2c(O)c(C=NCCN(CC)CC)c(=O)[nH]c2=O)cc1`: “inactive”; `CC(C)c1nnc(NC(=O)c2nc(S(=O)(=O)Cc3ccccc3)ncc2Cl)s1`: “inactive”; `O=C1CC(c2ccccc2)CC(O)=C1C=Nc1cccc(Cl)c1` (stereo not drawn): “inactive”. In the case of `CC(=O)N1CCN(C(=O)CCc2cc(C(C)(C)C)c(O)c(C(C)(C)C)c2)CC1`, the molecule was classed as inactive. Take `COC(=O)[C@@]12CCCCN1[C@H](c1ccc(SC3CCCCC3)c(OC)c1)[C@@H]1C(=O)N(C)C(=O)[C@@H]12`: the outcome was inactive. In the case of `CSc1nnc(NC(=O)c2nc(S(=O)(=O)Cc3cccc(C)c3)ncc2Cl)s1`, the result was inactive.

As to `CCSc1nnc(NC(=O)c2nc(S(=O)(=O)Cc3ccc(F)cc3)ncc2Cl)s1`, the molecule was classed as inactive. As to `Cc1ccc(CS(=O)(=O)c2ncc(Cl)c(C(=O)Nc3nnc(C(C)C)s3)n2)cc1`, the call was inactive. As for `CC(C)(C)[C@@H]1COC(=O)[C@@H](NC(=O)OCC2c3ccccc3-c3ccccc32)C/C=C\C[C@@H](CC(=O)NCCO)C(=O)N1`, the molecule was classed as inactive. With `C[C@H]1COC(=O)[C@H](NC(=O)OCC2c3ccccc3-c3ccccc32)C/C=C\C[C@H](CC(=O)N(CCO)Cc2ccccc2)C(=O)N1`, the molecule was classed as inactive.

For the molecule `O=C(CN1C(=O)c2ccccc2S1(=O)=O)c1ccc2c(c1)OCCCO2`, the molecule was called inactive. Consider `COC(=O)[C@@]12CCCN1[C@H](c1ccc(-c3ccc(OC)cc3)cc1)[C@@H]1C(=O)N(C)C(=O)[C@@H]12`, for which the outcome was inactive. Next, `O=C1/C(=C/c2ccccn2)SC(=S)N1Nc1ncc(C(F)(F)F)cc1Cl`: “inactive”; `COc1cc(NC(=O)COc2cccc3c2OC(C)(C)C3)cc(OC)c1OC`: “inactive”.

`CCOC(=O)c1c(C)[nH]c(C(=O)COC(=O)[C@H](C)N2C(=O)C3CCCCC3C2=O)c1C` (stereo partly drawn): the result was inactive. To `CCOc1ccc(NS(=O)(=O)c2cc(C(=O)NCCN3CCOCC3)ccc2C)cc1` belongs “inactive”.
